Measurements from PubChem BioAssay AID1529 (NMMLSC, 2009).
Screen size: about 290,000 compounds; about 4,200 (1.4%) were called active.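 Rule for the calls: active = binding response more than 3 SD above or below the average of its plate-row segment, actives on both sides; inconclusive = wells at one plate position flagged as instrument error; inactive = the rest.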 Shown is part of a subset that was picked to be rich in actives.

These molecules were tested against Mitogen-activated protein kinase kinase kinase 3 (Homo sapiens) (UniProt Q99759) (assay: modulators of MEKK3-MEK5 PB1 binding, primary screen, biochemical, wildtype MEKK3, multiplex bead flow cytometry, Alexa488-MEK5 (AID 1529;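 note: Alexa488 bead fluorescence after subtracting the streptavidin-only scavenger bead signal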)). Settings: bead-based flow cytometry, Alexa488-MEK5 binding to MEKK3; at 10 µM; actives lie on both sides; 0 = blocked by unlabeled MEK5, 100 = vehicle.
Chain of Mitogen-activated protein kinase kinase kinase 3 (Homo sapiens) (Q99759 whole entry, looked up): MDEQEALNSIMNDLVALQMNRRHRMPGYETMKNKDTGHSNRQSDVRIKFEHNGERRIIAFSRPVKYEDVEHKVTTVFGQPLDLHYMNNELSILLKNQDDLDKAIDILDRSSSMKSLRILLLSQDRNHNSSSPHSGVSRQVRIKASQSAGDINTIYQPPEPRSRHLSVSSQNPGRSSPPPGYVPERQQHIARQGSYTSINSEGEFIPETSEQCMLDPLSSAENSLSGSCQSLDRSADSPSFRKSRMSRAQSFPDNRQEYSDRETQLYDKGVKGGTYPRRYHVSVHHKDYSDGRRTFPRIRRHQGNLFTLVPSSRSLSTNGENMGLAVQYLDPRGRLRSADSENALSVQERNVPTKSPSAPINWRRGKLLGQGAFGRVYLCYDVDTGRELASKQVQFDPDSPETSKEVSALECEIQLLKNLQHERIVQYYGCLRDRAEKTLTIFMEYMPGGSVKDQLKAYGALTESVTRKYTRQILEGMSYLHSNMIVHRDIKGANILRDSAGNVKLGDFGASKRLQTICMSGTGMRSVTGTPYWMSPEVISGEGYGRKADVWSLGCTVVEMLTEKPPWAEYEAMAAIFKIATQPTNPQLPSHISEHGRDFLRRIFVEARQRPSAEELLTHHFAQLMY

Binding response (% of control), active:
CCOc1ccc(NC(=O)Nc2cc(C)ccc2OC)cc1 71% [inhibitor]
O=C(NCCC1=CCCCC1)c1ccc(Cl)c([N+](=O)[O-])c1 153%
Cc1cc(Cl)ccc1OCc1nc(-c2ccncc2)no1 73% [inhibitor]
O=C(CSc1ccc(-c2ccc(F)cc2)nn1)Nc1ccc2c(c1)OCCO2 133%
COc1ccc(C(=O)NC(=S)NNC(=O)c2c(-c3ccccc3)noc2C)cc1 134%
O=C(Nc1cccc(-c2nc3ccccc3[nH]2)c1)c1ccc(C(=O)Nc2cccc(-c3nc4ccccc4[nH]3)c2)cc1 63% [inhibitor]
CC(=O)Nc1ccc(NC(=O)COc2ccccc2C(=O)Nc2cccc(Cl)c2Cl)cc1 184%
Cc1ccccc1C(=O)NNC(=O)CN1C(=O)c2ccccc2C1=O 135%
O=C(O)c1cc(Cl)c(Cl)cc1C(=O)Nc1cccc2ncccc12 128%
Cc1ccccc1OCC(=O)Nc1ccc(N2CCN(C(=O)C(C)C)CC2)c(Cl)c1 122%
CCc1nnc(NC(=O)c2sc3nc(C)cc(COC)c3c2N)s1 46% [inhibitor]
Cc1c(C#N)c2ncn(CC#N)c(=O)c2n1-c1ccccc1 122%
O=c1cc(N2CCCCC2)c(-c2ccccc2)nn1Cc1cccc(F)c1 157%
CCOC(=O)CN(C)S(=O)(=O)c1ccc(-c2cc(C(=O)OC)sc2C(F)(F)F)cc1 129%

Binding response (% of control), inactive:
O=C(NCc1ccccc1)c1onc(CSc2ccncc2)c1C(=O)NCc1ccccc1 106%
COc1cc(S(=O)(=O)Nc2ncn[nH]2)ccc1Cl 102%
COCCc1nn2c(=O)cc(COC(=O)c3cc(OC)c(OC)c(OC)c3)nc2s1 95%
Cn1cccc1/C=N/NC(=O)CNc1cccc2ccccc12 103%
CN(Cc1ccccc1Cl)C(=O)C1CCC(=O)N(CCc2cccc(F)c2)C1 (stereo not drawn) 102%
C=CCOc1cccc(C2NC(=O)c3ccccc3O2)c1 (stereo not drawn) 91%
CCOc1ccc(NC(=O)Nc2ccc(N(C)C(C)=O)cc2)cc1 101%
Cc1cc(N2CCOCC2)nc2ccc(NC(=S)N3CCN(Cc4ccccc4)CC3)cc12 92%
CN(C)/C=C/c1c(C#N)c(=O)ncn1Cc1ccccc1 103%
C=C(C)C1CC=C(C)/C(=N/NC(=O)CCCNc2cccc(C)c2)C1 (stereo not drawn) 97%
COc1cccc(NC(=O)CN(C)C(=O)Cc2ccc(Cl)cc2Cl)c1 106%
O=C(O)C(c1ccccc1)N1C(=O)/C(=C\c2ccc(-c3cccc(Cl)c3)o2)SC1=S (stereo not drawn) 96%
Cc1cnc(NC(=O)CSc2nnc(C)s2)s1 100%
COc1cccc(NC(=O)COc2cc(C)cc3oc(=O)cc(C)c23)c1 103%
O=C(c1cccc([N+](=O)[O-])c1)N1CCN(C(=O)c2ccco2)CC1 100%
COc1ccc(C(=O)C[n+]2ccc(N)c(C)c2C)cc1 92%
OCCNc1nc(Nc2ccc(Cl)c(Cl)c2)nc2ccccc12 111%
N#Cc1ccc(CSc2ncccn2)cc1 101%
CC1(C)C=Cc2c(ccc3c2OC[C@@H](c2ccc(O)cc2O)C3)O1 108%
c1ccc(-c2cnc(CN3CCN(c4ccccc4)CC3)o2)cc1 101%
O=C(Nc1ccc2c(c1)CCC2)c1ccc(Br)s1 86%
Cc1ccc(OCC(=O)NCCCNC(=O)c2cccnc2)cc1C 99%
COC(=O)C1(CCSC)NC(c2ccc(OC)cc2OC)C2C(=O)N(c3cccc(C(C)=O)c3)C(=O)C21 (stereo not drawn) 101%
Cc1cccc(N2CCN(S(=O)(=O)c3ccc(-c4cc(C)no4)s3)CC2C)c1 (stereo not drawn) 97%
CCOCCCNC(=O)c1ccc(CS(=O)(=O)c2cccc(C(F)(F)F)c2)o1 101%
c1ccc(-n2nnnc2-c2cccnc2)cc1 108%
O=C(OCc1ccc([N+](=O)[O-])cc1)C1CC(=O)N(Cc2ccccc2Cl)C1 (stereo not drawn) 100%
Cc1csc(NC(=O)CSc2ccc(-c3ccc(F)cc3)nn2)n1 100%
C=CCOc1ccc(/C=C2/C(=O)ON=C2C)cc1OCC 104%
CCCC[C@@H]1CN=C(N)N1CCCC 89%
Cc1nc(SCC(=O)NC2CCCC2)[nH]c(=O)c1C 101%
CCOC(=O)N1CCN(C(=O)c2cn(C)c3ccc(S(=O)(=O)N(CC)CC)cc3c2=O)CC1 98%
CCC(=O)N1CCN(c2ccccc2NC(=O)COc2cccc(C)c2C)CC1 102%
CC1CCN(c2ccc([N+](=O)[O-])cc2C(N)=O)CC1 100%
Cn1c(=O)c2c(nc(NCCc3ccccc3)n2Cc2ccccc2)n(C)c1=O 96%
Cc1ccc(NC(=O)Cc2nnc(SCC(=O)Nc3nncs3)n2C)cc1 97%
CC(C)(C)OC(=O)N1CCC(C(=O)NNC(=O)c2ccc(Cl)cc2Cl)CC1 101%
OCC[C@H]1C[C@H](O)[C@@H](O)[C@]2(CCCCO2)O1 100%
COc1ccc(Cl)cc1-n1c(C)cc(C(=O)OCC(=O)N2CC(=O)Nc3ccccc32)c1C 105%
COc1ccc2nc(C)cc(Nc3cccc(C(=O)O)c3)c2c1 106%
COC(=O)CCCC1=CC2=CC(=O)C(C)(OC(=O)c3cccs3)C(=O)C2=CN1CC1CC1 (stereo not drawn) 93%
Cc1cccc(NC(=O)Nc2ccc(OCc3ccccc3)cc2)n1 99%
Cc1ccc2c(C)c(C(=O)N3CCN(c4ccncc4)CC3)oc2c1C 106%
CCCCC1(C(=O)OCC)NC(c2ccc(O)cc2)C2C(=O)N(c3ccccc3)C(=O)C21 (stereo not drawn) 104%
CCCC[C@@H]1CN=C(N)N1CCc1cccc(F)c1 106%
CCCc1nn(C)c2c(=O)[nH]c(-c3cc(S(N)(=O)=O)ccc3OCC)nc12 103%
COc1ccc(CNC(=O)CN(Cc2ccccc2Cl)C(=O)c2csnn2)cc1 104%
CC(=O)Nc1ccc(-c2csc(NC(=O)Nc3ccccc3)n2)cc1 101%
FC(F)(F)c1nnc2c3ccccc3c(Cl)nn12 107%
